# This is part of a sample that, as a whole, favours compounds with a hit. Of some 83,000 tested, about 20% had one in any assay.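 Cells were grown in 96-well plates and exposed to the test compound at a single concentration for 48 hours; results are reported as percent growth, with values below 10 considered active.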 Values without a mark were called inactive. Calls of active or inactive are those of the source.
# Test system: NCI/ADR-RES ovarian
# Experiment: NCI-60 one-dose screen, 48 h (100 = growth as untreated, 0 = no growth, -100 = all killed)
# Conditions: 10 µM unless noted
row,SMILES,growth
1,Cc1c([C@H](C(Cl)Cl)[C@H](O)[C@H]2C[C@H](C)C(=O)O2)ccc2c1C(=O)[C@H]1[C@H]2C[C@@H](Br)[C@@]23O[C@@H](CO[C@H]2O)CC13C (stereo not given in full),30.8%
2,O=C1/C(=N\c2cc(=O)[nH]n2S(=O)(=O)c2ccccc2)Nc2ccccc21,101%
3,N=C(N)c1ccc(-c2ccc(-c3ccc(Cl)cc3)s2)s1,-47% (active)
4,COc1cc([C@@H]2c3cc4c(cc3[C@H](O)[C@H]3COC[C@@H]23)OCO4)cc(OC)c1OC,64.9%
5,O=Nc1c(-c2c(O)[nH]c3cc(Br)ccc23)[nH]c2ccccc12,-76.7% (active)
6,CC(C)(C)C(=O)OCOP(=O)(OCOC(=O)C(C)(C)C)C1CC(O)N(O)C1=O (stereo not given),44.6%
7,CC1(C)CC(=O)C2=C(C1)Oc1nc(N)c(C#N)c(N)c1C2c1ccc(F)cc1 (stereo not given),122%
8,O=C1c2cc([N+](=O)[O-])ccc2-c2cc(Cl)c(NC(=O)C(F)(F)F)cc21,105%
9,COc1ccc(CNCCCN2C(=O)c3ccc4c5c(ccc(c35)C2=O)C(=O)N(CCCNCc2ccc(OC)c(OC)c2OC)C4=O)c(OC)c1OC,-36.5% (active)
10,O=C(Nc1ccccc1)Nc1ccc(Nc2ncnc3sc4c(c23)CCCC4)cc1,107%
11,O=S(=O)(Cc1cccc2c(CS(=O)(=O)c3ccc(Cl)cc3)cccc12)c1ccc(Cl)cc1,90%
12,COc1cc(CNC(=O)CCCC/C=C/C(C)C)ccc1OCc1nnc(Nc2ccccc2F)o1,43.3%
13,Nc1nc2c(c3ncncc13)C(c1cccc(C(F)(F)F)c1)Cc1ncncc1-2 (stereo not given),15.3%
14,Cn1cnc2nc[nH]c2c1=S,101%
15,O=C(O)c1ccc(-c2nn(-c3ccc(C(=O)O)cc3)cc2CNc2ccc(Br)cc2)cc1,112%
16,O=C(N/N=C/c1coc2ccccc2c1=O)c1cc2oc(-c3ccccc3)cc2[nH]1,118%
17,CCC(C)C1NC(=O)C(CC(C)C)NC(=O)C(C)NC(=O)C(C(C)C)NC(=O)C(CCCCN)NC(=O)C(CC(C)C)NC(=O)C(C(C)C)NC(=O)[C@H](C)NC(=O)C(C(C)CC)NC(=O)C(CCCN=C(N)N)NC(=O)C(CCCCN)NC(=O)C(CCCN=C(N)N)NC(=O)C(CCCCN)NC(=O)C([C@H](C)CC)NC(=O)C(CCCCN)NC1=O (stereo not given in full),29.3%
18,C=CCN(C)C,106%
19,CCC(CCCN1C(=O)c2ccccc2C1=O)Nc1cc(OC)cc2cccnc12 (stereo not given),99.5%
20,O=c1c(N=Nc2nccs2)c(-c2ccccc2)[nH]n1-c1nc(-c2ccccc2)cs1,10.1%
21,Cc1ccc(C(=O)Nc2ccc(CN3CCN(C)CC3)c(C(F)(F)F)c2)cc1C#Cc1cncc2ncccc12,4.19% (active)
22,CCOC(=O)C1C(=O)C(=O)N(C(C)C)C1C(=O)OCC (stereo not given),106%
23,COc1cc2c(cc1OC)C(Cc1cc(OC)c(OC)cc1[N+](=O)[O-])=NCC2,81.8%
24,COc1ccc2c(c1)/C(=C1/S/C(=N/c3nnc(C)s3)NC1=O)C(=O)N2Cc1ccc(Br)cc1,32.2%
25,CCOP1(=O)CC(C)=C(Cl)C(P(=O)(O)O)C1 (stereo not given),96.1%
26,O=C(O)CC1Cc2ccccc2C1C(=O)O (stereo not given),99.5%
27,Nc1cc2c(cc1Br)[nH]c(=O)c1ccccc12,63%
28,CCc1ccc(C(=Nc2ccc(N(C)C(=O)CN3CCN(C)CC3)cc2)c2c(O)[nH]c3ccc(C(=O)OC)cc23)cc1,10.5%
29,N#CCCCCCCCCCCC#N,98.3%
30,O=C1CSC(c2ccccc2Cl)N1c1nnc(-c2ccncc2)o1 (stereo not given),92.3%
